The text below walks through data of PubChem BioAssay (NCATS).

Structures are written as SMILES. Records with an inconclusive call do not appear. A call without a number means that no potency is given here. Activity calls are given as the source filed them. The call rests on the fitted dose curve; in most records, active means well fitted cell-killing curve with a large enough effect; inconclusive means small, poorly fitted or top-dose-only effect; inactive means flat fitted curve, though single readings scatter.

The nature of one experiment: Cell Viability - LYMP2-023 (AID 975).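 Further: cellular ATP measured by luciferase luminescence as viability proxy; nearly all actives have a fitted effect of over 55% in size.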 Particulars: LYMP2-023 lymphoblastoid cell viability; series mostly up to 92.2 µM. An outline of the steps: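 Steps: seed 2500 human lymphoblastoid cells per well, incubate 5 hr at 37 C, add compound for 24 hr at 37 C, add CellTiter-Glo, hold 30 min at room temperature, read luminescence. AC50 derived by Hill modelling.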
On to `Oc1cccc(Cl)c1Cl`, for which the Potency result is “inactive”.
Still for that read-out and setting: the same measure for `CCC/C=N/O`: “inactive”; for `Nc1cccc2ccccc12`: “inactive”; for `Cc1cnc[nH]1`: “inactive”.
For the compound `CN(C)N=O`, the Potency result was “inactive”.
In the case of `COc1c(C(C)(C)C)cc([N+](=O)[O-])c(C)c1[N+](=O)[O-]`, the Potency result is “inactive”.
With `C=C(Cl)CCl`, the Potency result was “inactive”.
For the compound `ClCCOCOCCCl`, the Potency result was “inactive”.
Turning to `CC12CC1(C)C(=O)N(c1cc(Cl)cc(Cl)c1)C2=O` (centres undefined), the Potency entry is “inactive”.
In the case of `CC(C)(Cl)[N+](=O)[O-]`, the Potency entry is “inactive”.
As to `Cl/C=C/Cl`, the Potency entry was “inactive”.
`CCCCOCC1CO1` (centres undefined): the Potency result is “inactive”.
Still for that read-out and setting: then `O=C(O)c1cccc(Cl)c1`, with “inactive”; and `C1CC2OC2CC1C1CO1` (centres undefined), with “inactive”; and `Oc1c(Cl)cccc1Cl`, with “inactive”.
For `ClCCOCCCl`, the Potency entry was “inactive”.
Turning to `Cl/C=C\Cl`, the Potency result was “inactive”.
Consider `c1ccc2c(c1)CCNC2`, for which the Potency entry is “inactive”.
For `CCBr`, the Potency result is “inactive”.
Turning to `O=[N+]([O-])c1ccc(Cl)c(Cl)c1Cl`, the Potency entry was “inactive”.
Still for that read-out and setting: then `N#CCCC#N`, with “inactive”.
Regarding `Cc1ccccc1[N+](=O)[O-]`, the Potency entry is “inactive”.
For the compound `OCCBr`, the Potency entry was “inactive”.
In the case of `C=CC(=O)OCCN(C)C`, the Potency entry is “inactive”.
Consider `CC(C)(C)C(O)(CCc1ccc(Cl)cc1)Cn1cncn1` (centres undefined), for which the Potency entry is “inactive”.
Take `CN=C=O`: the Potency entry is “inactive”.
`c1ccc(C2CO2)cc1` (centres undefined): the Potency result was “inactive”.
On to `CCCCCC[N+](=O)[O-]`, for which the Potency result is “inactive”.
In the case of `OCC(Cl)CCl` (centres undefined), the Potency result was “inactive”.
As to `COc1ccc(C=O)cc1`, the Potency result was “inactive”.
As to `Nc1ccc(Cl)c(Cl)c1`, the Potency entry is “inactive”.
As for `CC(=O)[O-].CC(=O)[O-].CC(=O)[O-].[Cr+3]`, the Potency entry was “inactive”.
On to `CC(=O)CCC(C)=O`, for which the Potency result is “inactive”.
Turning to `C=CC(=O)OCC(CC)CCCC` (centres undefined), the Potency result was “inactive”.
Take `CC(C#N)CCC#N` (centres undefined): the Potency entry is “inactive”.

A further experiment is described as follows: Cell Viability - LYMP2-025 (AID 976). The conditions noted are these: LYMP2-025 lymphoblastoid cell viability; series mostly up to 92.2 µM. An outline of the steps: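 Acute cytotoxicity is scored as a concentration-dependent fall in intracellular ATP, measured by luciferase luminescence, in human lymphoblastoid LYMP2-025 cells exposed to compound for 24 hours at 37 C. AC50 values come from standard Hill fits.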
As for `CCC/C=N/O`, the Potency entry was “inactive”.
Turning to `Nc1cccc2ccccc12`, the Potency entry was “inactive”.
As for `Cc1cnc[nH]1`, the Potency result is “inactive”.
Consider `CN(C)N=O`, for which the Potency result is “inactive”.
For the compound `COc1c(C(C)(C)C)cc([N+](=O)[O-])c(C)c1[N+](=O)[O-]`, the Potency result was “inactive”.
Take `ClCCOCOCCCl`: the Potency result is “inactive”.
As for `CC12CC1(C)C(=O)N(c1cc(Cl)cc(Cl)c1)C2=O` (centres undefined), the Potency result is “inactive”.
As for `CC(C)(Cl)[N+](=O)[O-]`, the Potency result is “inactive”.
The same measure, in the same setting: the same measure for `Cl/C=C/Cl`: “inactive”; for `CCCCOCC1CO1` (centres undefined): “inactive”; for `O=C(O)c1cccc(Cl)c1`: “inactive”.
In the case of `C1CC2OC2CC1C1CO1` (centres undefined), the Potency result was “inactive”.
As for `Brc1cccc(-c2ccccc2)c1`, the Potency result is “inactive”.
Same read-out and setting: then `Oc1c(Cl)cccc1Cl`, with “inactive”.
For `ClCCOCCCl`, the Potency entry is “inactive”.
`CCNCC`: the Potency result was “inactive”.
In the case of `CC(C)C#N`, the Potency entry is “inactive”.
Regarding `Cl/C=C\Cl`, the Potency entry was “inactive”.
Turning to `c1ccc2c(c1)CCNC2`, the Potency result is “inactive”.
Same read-out and setting: then `CCBr`, with “inactive”; and `O=[N+]([O-])c1ccc(Cl)c(Cl)c1Cl`, with “inactive”; and `N#CCCC#N`, with “inactive”.
Consider `Cc1ccccc1[N+](=O)[O-]`, for which the Potency entry was “inactive”.
Consider `OCCBr`, for which the Potency result was “inactive”.
For `C=CC(=O)OCCN(C)C`, the Potency result was “inactive”.
Turning to `CC(C)(C)C(O)(CCc1ccc(Cl)cc1)Cn1cncn1` (centres undefined), the Potency result is “inactive”.
As to `CN=C=O`, the Potency result was “inactive”.
For `c1ccc(C2CO2)cc1` (centres undefined), the Potency result was “inactive”.
For `CCCCCC[N+](=O)[O-]`, the Potency entry was “inactive”.
As for `OCC(Cl)CCl` (centres undefined), the Potency entry is “inactive”.
Take `COc1ccc(C=O)cc1`: the Potency result is “inactive”.
As to `Nc1ccc(Cl)c(Cl)c1`, the Potency entry is “inactive”.
For `CC(=O)[O-].CC(=O)[O-].CC(=O)[O-].[Cr+3]`, the Potency result was “inactive”.
Consider `CC(=O)CCC(C)=O`, for which the Potency result is “inactive”.
On to `C=CC(=O)OCC(CC)CCCC` (centres undefined), for which the Potency result is “inactive”.

Another experiment can be described thus: Cell Viability - LYMP2-002 (AID 977).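 Further: compound exposure lasted 24 h at 37 °C.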 The conditions noted are these: LYMP2-002 lymphoblastoid cell viability, qHTS; series mostly up to 92.2 µM. An outline of the steps: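 In this qHTS viability screen, 2500 human lymphoblastoid cells per well receive compound for 24 hr at 37 C, and luciferase-based ATP luminescence gives the viability signal. Tetraoctylammonium bromide serves as positive control.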
On the technique in general: In qHTS, concentration-response curves come from the screen itself.
As for `Oc1cccc(Cl)c1Cl`, the Potency entry was “inactive”.
As for `CCC/C=N/O`, the Potency entry was “inactive”.
For the compound `Cc1cnc[nH]1`, the Potency result was “inactive”.
On to `CN(C)N=O`, for which the Potency entry was “inactive”.
With `COc1c(C(C)(C)C)cc([N+](=O)[O-])c(C)c1[N+](=O)[O-]`, the Potency result is “inactive”.
On the same count and under the same terms, the same measure for `C=C(Cl)CCl`: “inactive”.
Still for that read-out and setting: the same measure for `ClCCOCOCCCl`: “inactive”; for `CC12CC1(C)C(=O)N(c1cc(Cl)cc(Cl)c1)C2=O` (centres undefined): “inactive”; for `CC(C)(Cl)[N+](=O)[O-]`: “inactive”.
As to `Cl/C=C/Cl`, the Potency entry is “inactive”.
For `CCCCOCC1CO1` (centres undefined), the Potency entry is “inactive”.
For the compound `O=C(O)c1cccc(Cl)c1`, the Potency entry is “inactive”.
Regarding `C1CC2OC2CC1C1CO1` (centres undefined), the Potency result is “inactive”.
The same measure, in the same setting: then `Brc1cccc(-c2ccccc2)c1`, with “inactive”; and `Oc1c(Cl)cccc1Cl`, with “inactive”; and `ClCCOCCCl`, with “inactive”.
In the case of `CCNCC`, the Potency result is “inactive”.
For the compound `CC(C)C#N`, the Potency result was “inactive”.
Still for that read-out and setting: the same measure for `Cl/C=C\Cl`: “inactive”; for `c1ccc2c(c1)CCNC2`: “inactive”; for `CCBr`: “inactive”.
For `O=[N+]([O-])c1ccc(Cl)c(Cl)c1Cl`, the Potency result is “inactive”.
Still for that read-out and setting: then `N#CCCC#N`, with “inactive”; and `OCCBr`, with “inactive”; and `C=CC(=O)OCCN(C)C`, with “inactive”.
`N#CCCCCC#N`: the Potency result was “inactive”.
Regarding `c1ccc(C2CO2)cc1` (centres undefined), the Potency result is “inactive”.
For `CCCCCC[N+](=O)[O-]`, the Potency entry is “inactive”.
As for `OCC(Cl)CCl` (centres undefined), the Potency entry was “inactive”.
Turning to `Nc1ccc(Cl)c(Cl)c1`, the Potency result was “inactive”.
For the compound `CC(=O)[O-].CC(=O)[O-].CC(=O)[O-].[Cr+3]`, the Potency entry was “inactive”.
On the same count and under the same terms, the same measure for `CC(=O)CCC(C)=O`: “inactive”; for `C=CC(=O)OCC(CC)CCCC` (centres undefined): “inactive”.
On to `CC(C#N)CCC#N` (centres undefined), for which the Potency result is “inactive”.

The nature of a further experiment: Cell Viability - LYMP2-006 (AID 978). Further: nearly all actives have a fitted effect of over 60% in size. Particulars: LYMP2-006 lymphoblastoid cell viability, qHTS; series mostly up to 92.2 µM. An outline of the steps: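 Cells are seeded at 2500 per well and rested 5 hr at 37 C. Compounds are added across a concentration series for 24 hr at 37 C, after which ATP is quantified by luciferase luminescence.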
Regarding `Oc1cccc(Cl)c1Cl`, the Potency result was “inactive”.
Still for that read-out and setting: then `CCC/C=N/O`, with “inactive”; and `Cc1cnc[nH]1`, with “inactive”; and `CN(C)N=O`, with “inactive”.
On the same count and under the same terms, the same measure for `ClCCOCOCCCl`: “inactive”.
Regarding `CC12CC1(C)C(=O)N(c1cc(Cl)cc(Cl)c1)C2=O` (centres undefined), the Potency entry was “inactive”.
For the compound `CC(C)(Cl)[N+](=O)[O-]`, the Potency result is “inactive”.
Consider `Cl/C=C/Cl`, for which the Potency entry was “inactive”.
Regarding `CCCCOCC1CO1` (centres undefined), the Potency entry is “inactive”.
On the same count and under the same terms, then `O=C(O)c1cccc(Cl)c1`, with “inactive”.
Consider `Brc1cccc(-c2ccccc2)c1`, for which the Potency entry is “inactive”.
Regarding `Oc1c(Cl)cccc1Cl`, the Potency entry was “inactive”.
Regarding `ClCCOCCCl`, the Potency entry was “inactive”.
As to `CCNCC`, the Potency entry is “inactive”.
In the case of `CC(C)C#N`, the Potency entry was “inactive”.
The same measure, in the same setting: the same measure for `c1ccc2c(c1)CCNC2`: “inactive”.
The same measure, in the same setting: then `O=[N+]([O-])c1ccc(Cl)c(Cl)c1Cl`, with “inactive”.
On to `N#CCCC#N`, for which the Potency entry was “inactive”.
Regarding `Cc1ccccc1[N+](=O)[O-]`, the Potency entry is “inactive”.
For the compound `OCCBr`, the Potency result is “inactive”.
Turning to `C=CC(=O)OCCN(C)C`, the Potency entry is “inactive”.
Regarding `CC(C)(C)C(O)(CCc1ccc(Cl)cc1)Cn1cncn1` (centres undefined), the Potency result was “inactive”.
Regarding `CN=C=O`, the Potency entry was “inactive”.
As to `CCCCCC[N+](=O)[O-]`, the Potency result is “inactive”.
`COc1ccc(C=O)cc1`: the Potency entry is “inactive”.
For the compound `Nc1ccc(Cl)c(Cl)c1`, the Potency result was “inactive”.
Take `CC(=O)[O-].CC(=O)[O-].CC(=O)[O-].[Cr+3]`: the Potency result is “inactive”.
With `CC(=O)CCC(C)=O`, the Potency result was “inactive”.
Take `C=CC(=O)OCC(CC)CCCC` (centres undefined): the Potency entry was “inactive”.
Still for that read-out and setting: then `CC(C#N)CCC#N` (centres undefined), with “inactive”.
